In PubChem BioAssay AID1159580 (chemical genetic matrix, 2015):
“And” between values parts separate entries of the source, which are not always exact repeats. Equal values may be shown once. Out of some 5,500 compounds screened, about 2,000 (36%) were called active. Roughly 18% stayed inconclusive and do not appear here. Rule as the data show it: active = normalized growth mostly below about 0.91 (no sharp cut-off); inconclusive = no clear call, values can overlap the other calls; inactive = mostly above about 0.92. Some of the results follow.

Test: chemical genetic growth profiling, strain panel (AID 1159580);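 also: tested at 20 µM; growth read once vehicle control cultures reached saturation at 30 °C; 1 = growth at the plate median or of vehicle wells; lower values mean less growth of the strain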
Conditions: S. cerevisiae deletion strains, growth OD

Measured: normalized growth

Nc1ccccc1C(=O)CC(N)C(=O)O (stereo not drawn)
inactive: locus YAL021C, strain ccr4, active compounds read low 1.01 | locus YAL026C, strain drs2, active compounds read low 1.01 | locus YAL030W, strain snc1, active compounds read low 0.992 | locus YBL061C, strain skt5, active compounds read low 1 | locus YBR009C, strain hhf1, active compounds read low 1.01 | locus YBR021W, strain FUR4, active compounds read low 1.06 | locus YBR023C, strain chs3, active compounds read low 1 | locus YBR171W, strain sec66, active compounds read low 0.99 | locus YBR229C, strain ROT2, active compounds read low 1.01 | locus YBR231C, strain swc5, active compounds read low 0.97 | locus YBR279W, strain paf1, active compounds read low 1.01 | locus YCL011C, strain gbp2, active compounds read low 1.01 | locus YCL016C, strain dcc1, active compounds read low 1 | locus YCL029C, strain bik1, active compounds read low 0.968 | locus YCL069W, strain vba3, active compounds read low 1.01 | locus YCR088W, strain abp1, active compounds read low 0.989 | locus YDL005C, strain med2, active compounds read low 0.989 | locus YDL035C, strain GPR1, active compounds read low 1.01 | locus YDL040C, strain nat1, active compounds read low 0.989 | locus YDL074C, strain BRE1, active compounds read low 0.968 | locus YDL101C, strain DUN1, active compounds read low 0.995 | locus YDL134C, strain PPH21, active compounds read low 1.07 | locus YDL185W, strain tfp1, active compounds read low 0.947 | locus YDL192W, strain arf1, active compounds read low 0.984 | locus YDR001C, strain nth1, active compounds read low 0.99 | locus YDR069C, strain doa4, active compounds read low 0.984 | locus YDR101C, strain arx1, active compounds read low 0.956 | locus YDR137W, strain rgp1, active compounds read low 0.998 | locus YDR150W, strain NUM1, active compounds read low 0.997 | locus YDR159W, strain sac3, active compounds read low 0.981 | locus YDR162C, strain NBP2, active compounds read low 1.01 | locus YDR195W, strain ref2 0.94 | locus YDR297W, strain sur2, active compounds read low 0.994 | locus YDR318W, strain mcm21, active compounds read low 1.01 | locus YDR334W, strain swr1, active compounds read low 0.99 | locus YDR335W, strain msn5, active compounds read low 1 | locus YDR388W, active compounds read low 0.994 | locus YDR392W, strain spt3, active compounds read low 0.907 | locus YDR502C, strain sam2, active compounds read low 1 | locus YEL003W, strain gim4, active compounds read low 1.01 | locus YEL037C, strain rad23, active compounds read low 1 | locus YEL061C, strain CIN8 (second series), active compounds read low 0.992 | locus YEL061C, strain CIN8, active compounds read low 1 | locus YER015W, strain faa2, active compounds read low 1.01 | locus YER016W, strain bim1, active compounds read low 0.996 | locus YER110C, active compounds read low 0.975 | locus YER111C, strain swi4, active compounds read low 0.998 | locus YER155C, strain BEM2 (second series), active compounds read low 0.939 | locus YER155C, strain BEM2, active compounds read low 0.997 | locus YER167W, strain BCK2, active compounds read low 1.01 | locus YFR010W, strain ubp6, active compounds read low 1.01 | locus YGL078C, strain dbp3, active compounds read low 0.989 | locus YGL086W, strain mad1, active compounds read low 0.954 | locus YGL167C, strain pmr1, active compounds read low 0.997 | locus YGL173C, strain kem1, active compounds read low 1 | locus YGL227W, strain vid30, active compounds read low 0.996 | locus YGL240W, strain doc1, active compounds read low 0.941 | locus YGL248W, strain PDE1, active compounds read low 1.01 | locus YGL253W, strain hxk2, active compounds read low 1.03 | locus YGR078C, strain PAC10, active compounds read low 0.998 | locus YGR135W, strain pre9, active compounds read low 1 | locus YGR229C, strain SMI1, active compounds read low 1.01 | locus YGR252W, strain gcn5, active compounds read low 1.17 | locus YHR013C, strain ard1, active compounds read low 0.998 | locus YHR027C, strain rpn1, active compounds read low 0.984 | locus YHR030C, strain SLT2, active compounds read low 0.989 and 1.03 | locus YHR079C, strain IRE1 (second series), active compounds read low 0.992 | locus YHR079C, strain IRE1, active compounds read low 1.05 | locus YHR094C, strain hxt1, active compounds read low 0.995 | locus YHR129C, strain ARP1, active compounds read low 1.01 | locus YHR142W, strain chs7, active compounds read low 0.995 | locus YHR200W, strain rpn10, active compounds read low 0.995 | locus YIL066C, strain RNR3, active compounds read low 1 | locus YIL073C, strain SPO22, active compounds read low 0.986 | locus YIL125W, strain kgd1, active compounds read low 0.993 | locus YIR030C, strain dcg1, active compounds read low 0.997 | locus YJL092W, strain hpr5, active compounds read low 1.01 | locus YJL095W, strain BCK1 (second series), active compounds read low 0.993 | locus YJL095W, strain BCK1, active compounds read low 0.998 and 1.02 | locus YJL115W, strain asf1, active compounds read low 0.985 | locus YJL129C, strain trk1, active compounds read low 1.03 | locus YJL134W, strain LCB3, active compounds read low 0.991 | locus YJL154C, strain vps35, active compounds read low 0.991 | locus YJL164C, strain tpk1, active compounds read low 1.03 | locus YJL166W, strain qcr8, active compounds read low 0.991 | locus YJL168C, strain set2, active compounds read low 0.985 | locus YJL187C, strain SWE1 (second series), active compounds read low 0.992 | locus YJL187C, strain SWE1, active compounds read low 1.02 | locus YJR043C, strain POL32, active compounds read low 1.01 | locus YJR066W, strain TOR1, active compounds read low 0.952 | locus YJR075W, strain HOC1, active compounds read low 0.995 | locus YKL009W, strain mrt4, active compounds read low 0.964 | locus YKL068W, active compounds read low 0.975 | locus YKL085W, strain MDH1 (second series), active compounds read low 0.983 | locus YKL085W, strain MDH1, active compounds read low 0.983 | locus YKL160W, strain elf1, active compounds read low 1.02 | locus YKL190W, strain CNB1, active compounds read low 1.01 | locus YKR001C, strain vps1, active compounds read low 0.959 | locus YKR026C, strain gcn3, active compounds read low 0.992 | locus YKR091W, strain srl3, active compounds read low 0.991 | locus YLL001W, strain dnm1, active compounds read low 1 | locus YLL026W, active compounds read low 0.994 | locus YLL041C, strain sdh2, active compounds read low 0.998 | locus YLR027C, strain aat2, active compounds read low 1.01 | locus YLR039C, strain RIC1, active compounds read low 0.91 | locus YLR058C, strain SHM2, active compounds read low 1.01 | locus YLR102C, strain apc9, active compounds read low 0.984 | locus YLR113W, strain HOG1, active compounds read low 1.02 | locus YLR221C, strain rsa3, active compounds read low 0.987 | locus YLR258W, strain gsy2, active compounds read low 1.01 | locus YLR262C, strain YPT6 (second series), active compounds read low 1 | locus YLR262C, strain YPT6, active compounds read low 0.896 | locus YLR268W, strain sec22, active compounds read low 0.957 | locus YLR320W, strain mms22, active compounds read low 0.983 | locus YLR330W, strain CHS5, active compounds read low 0.989 | locus YLR342W, strain FKS1 (second series), active compounds read low 1.02 | locus YLR342W, strain FKS1, active compounds read low 0.992 | locus YLR357W, strain rsc2, active compounds read low 0.984 | locus YLR370C, strain arc18, active compounds read low 0.992 | locus YLR371W, strain rom2, active compounds read low 0.984 | locus YLR384C, strain iki3, active compounds read low 0.972 | locus YLR418C, strain cdc73, active compounds read low 1.06 | locus YML016C, strain PPZ1, active compounds read low 0.989 | locus YML032C, strain rad52, active compounds read low 1.02 | locus YML120C, strain ndi1, active compounds read low 1 | locus YML124C, strain tub3, active compounds read low 0.994 | locus YMR058W, strain fet3, active compounds read low 1 | locus YMR078C, strain ctf18, active compounds read low 0.98 | locus YMR125W, strain sto1, active compounds read low 1.02 | locus YMR129W, active compounds read low 1 | locus YMR205C, strain PFK2, active compounds read low 1.02 | locus YMR223W, strain ubp8, active compounds read low 0.995 | locus YMR231W, strain pep5, active compounds read low 0.996 | locus YMR263W, strain SAP30, active compounds read low 0.995 | locus YMR307W, strain GAS1, active compounds read low 1.16 | locus YNL067W, strain RPL9B, active compounds read low 0.998 | locus YNL071W, strain lat1, active compounds read low 1 | locus YNL153C, strain GIM3, active compounds read low 0.988 | locus YNL183C, strain NPR1, active compounds read low 0.965 | locus YNL209W, strain ssb2, active compounds read low 1 | locus YNL233W, strain BNI4, active compounds read low 0.993 | locus YNL248C, strain rpa49, active compounds read low 0.914 | locus YNL250W, strain rad50, active compounds read low 0.935 | locus YNL271C, strain bni1, active compounds read low 0.984 | locus YNL298W, strain CLA4, active compounds read low 0.991 | locus YNL307C, strain MCK1, active compounds read low 0.982 | locus YNL322C, strain KRE1 (second series), active compounds read low 1 | locus YNR049C, strain mso1, active compounds read low 1.02 | locus YNR052C, strain pop2, active compounds read low 1.02 | locus YOL006C, strain TOP1, active compounds read low 0.831 | locus YOL012C, strain htz1 0.879 | locus YOL147C, strain pex11, active compounds read low 0.991 | locus YOR001W, strain rrp6, active compounds read low 0.972 | locus YOR061W, strain CKA2, active compounds read low 0.992 | locus YOR069W, strain VPS5, active compounds read low 0.993 | locus YOR070C, strain gyp1, active compounds read low 1 | locus YOR080W, strain dia2, active compounds read low 1 | locus YOR083W, strain WHI5, active compounds read low 1.02 | locus YOR106W, strain vam3, active compounds read low 1.02 | locus YOR136W, strain idh2, active compounds read low 0.972 | locus YOR144C, strain elg1, active compounds read low 0.996 | locus YOR184W, strain ser1, active compounds read low 0.978 | locus YOR231W, strain MKK1, active compounds read low 1.04 | locus YOR265W, strain rbl2, active compounds read low 1 | locus YOR270C, strain vph1, active compounds read low 1.04 | locus YOR290C, strain snf2, active compounds read low 0.994 | locus YOR316C, strain cot1, active compounds read low 0.994 | locus YPL051W, strain arl3, active compounds read low 1 | locus YPL078C, strain atp4, active compounds read low 1.01 | locus YPL106C, strain sse1, active compounds read low 0.966 | locus YPL240C, strain hsp82, active compounds read low 0.992 | locus YPL241C, strain CIN2, active compounds read low 1.01 | locus YPL256C, strain CLN2, active compounds read low 1.04 | locus YPR119W, strain clb2, active compounds read low 0.985 | locus YPR141C, strain kar3, active compounds read low 0.992 | locus YPR163C, strain tif3, active compounds read low 0.986 | locus YPR167C, strain met16, active compounds read low 0.996 | strain wtn01, active compounds read low 0.94
